# From PubChem BioAssay AID1794835 (Parasite Biology Lab, Institute for Biomedicine and …, 2023)
# In all, about 2,500 compounds went through this assay and about 45 (2%) were called active. This is one part of a sample in which actives are shown more often than they occur. No stated cut-off is given here; in the data, active means inhibition mostly above about 45% (no sharp cut-off); inactive means mostly below about 37%.
# Assay: anti-Giardia activity of synthetic compounds – Compounds Australia Scaffold Library subset, 24/48 h, primary screen (AID 1794835);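 on inhibition: 0% = parasite counts in DMSO vehicle wells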
# Conditions: Giardia lamblia BRIS/91/HEPU/1279 trophozoite counts, imaging, at 10 µM
# [1] = measured here: growth inhibition at 24 h, stronger effect = higher value
structure (smiles),measurement,setting,value
Cc1nc(C2(NC(=O)CCc3ncc(-c4ccccc4F)o3)CCCCC2)no1,inhibition,,inactive
Cc1ccc(NC(=O)c2nnc(C3CCCN3C(=O)NC3CCCC3)s2)cc1 (stereo not drawn),inhibition,stronger effect = higher value,4.4% (inactive)
same,inhibition,[1],1%
CCN(Cc1cccs1)C(=O)CN1CCC(n2c(=O)[nH]c3ccccc32)CC1,inhibition,,inactive
O=C(CN1C(=O)COc2ccc(C(=O)N3CCCCC3)cc21)NCc1ccccc1,inhibition,,inactive
Cc1ccc(NC(=O)CN2C(=O)C3CCCCN3c3ccc(C(=O)N4CCCC4)cc32)cc1 (stereo not drawn),inhibition,stronger effect = higher value,62.4% (active)
same,inhibition,[1],35.5%
CN1CCN(CCNC(=O)CN2C(=O)C3CCCCN3c3ccc(C(=O)N4CCCC4)cc32)CC1 (stereo not drawn),inhibition,stronger effect = higher value,13% (inactive)
same,inhibition,[1],11.7%
O=C(NCCCN1CCN(c2ccccc2)CC1)c1noc2c1CCCCC2,inhibition,stronger effect = higher value,9.7% (inactive)
Cc1cccc(CC(=O)N2CCN(c3nc4cccnc4n(Cc4ccccc4)c3=O)CC2)c1,inhibition,stronger effect = higher value,38.8% (inactive)
same,inhibition,[1],12.1%
CCN1CCCc2cc(C(=O)N3CCOCC3)sc21,inhibition,,inactive
CCC1Cn2c(C(=O)NCCN(C)C3CCCCC3)cc3cccc(c32)O1 (stereo not drawn),inhibition,stronger effect = higher value,53.7% (active)
same,inhibition,[1],13.8%
Cc1nccc2[nH]c(=O)c(C(=O)NCCCN(C)C3CCCCC3)cc12,outcome,,inactive
same,inhibition,[1],0.2%
Cc1cc(C)c2c(=O)n(CC(=O)Nc3ccc(Br)cc3)c(=O)n(C)c2n1,outcome,,inactive
same,inhibition,[1],4.9%
CCC1CCCCN1C(=O)Cn1c(C(=O)OC)cc2occc21 (stereo not drawn),inhibition,stronger effect = higher value,8.8% (inactive)
CCc1nnc2c3ccccc3nc(N3CCN(c4cccc(Cl)c4)CC3)n12,inhibition,stronger effect = higher value,73.1% (active)
same,inhibition,[1],33.5%
Cc1cc2n(n1)CCCN2CC(=O)N1CCN(c2cccc(Cl)c2)CC1,inhibition,stronger effect = higher value,5.3% (inactive)
CC(C)C(=O)N1CCN(c2nc3ccccc3c3nnc(-c4cccs4)n23)CC1,inhibition,,inactive
O=C1CC(C(=O)N2CCN(c3ccccc3F)CC2)CN1Cc1ccccc1 (stereo not drawn),inhibition,,inactive
COc1cccc(CCC(=O)N2CCCC(c3nnc4n3CCCCC4)C2)c1 (stereo not drawn),inhibition,stronger effect = higher value,2.6% (inactive)
same,inhibition,[1],2.1%
O=c1c2cnc(N3CCCCC3)nc2ccn1CCc1ccccc1,inhibition,,inactive
O=C(c1ccco1)N1CCC(NS(=O)(=O)c2ccc(Cl)cc2)CC1,outcome,,inactive
same,inhibition,[1],0.2%
O=C(Nc1ccccc1)c1cc(-c2cccs2)n(C2CCS(=O)(=O)C2)n1 (stereo not drawn),inhibition,stronger effect = higher value,1.7% (inactive)
same,inhibition,[1],9.1%
Cc1cccc(-c2noc(Cn3cccn3)n2)c1,outcome,,inactive
same,inhibition,[1],3.8%
Cc1ccc(S(=O)(=O)NC2CCN(C(=O)Cc3ccc(Br)cc3)CC2)cc1,inhibition,stronger effect = higher value,3.1% (inactive)
same,inhibition,[1],2%
Cc1ccnc(N2CCCC(C(=O)N3CC=C(c4ccccc4)CC3)C2)n1 (stereo not drawn),inhibition,stronger effect = higher value,46.1% (active)
same,inhibition,[1],18%
O=C(C1CCN(S(=O)(=O)c2ccccc2)CC1)N1CC=C(c2ccccc2)CC1,outcome,,inactive
same,inhibition,[1],1%
Cc1ccnc(N2CCCC(C(=O)NC3CCCC3)C2)n1 (stereo not drawn),inhibition,stronger effect = higher value,10.9% (inactive)
same,inhibition,[1],2.5%
Cc1ncc([N+](=O)[O-])n1Cc1csc(Cc2ccccc2)n1,inhibition,stronger effect = higher value,67% (active)
same,inhibition,[1],30.1%
CC(NC(=O)Cc1csc(Cc2ccccn2)n1)c1ccc(F)cc1 (stereo not drawn),outcome,,inactive
same,inhibition,[1],5.1%
O=c1c2ccsc2ncn1Cc1nc(Cc2ccccc2)no1,inhibition,,inactive
O=C(Cc1ccccc1)NCc1nc(-c2ccc3c(c2)nnn3C2CCCC2)no1,inhibition,,inactive
O=C(NCc1cccc(C(F)(F)F)c1)C1CCCN(c2nccnc2Oc2ccccc2)C1 (stereo not drawn),inhibition,stronger effect = higher value,15.6% (inactive)
COc1ccc(CNC(=O)N2CCC(c3ccn4ncc(C(=O)N5CCOCC5)c4c3)CC2)cc1,inhibition,stronger effect = higher value,0.7% (inactive)
same,inhibition,[1],3.8%
CCCCN(CCCC)S(=O)(=O)c1ccc2c(c1)CCCC(=O)N2,inhibition,stronger effect = higher value,27.2% (inactive)
same,inhibition,[1],13.8%
COCCCN(Cc1ccco1)C(=O)Cn1cnc2onc(-c3ccc(Cl)cc3)c2c1=O,inhibition,,inactive
CCCn1nc(C(=O)N2CCCN(C(C)=O)CC2)ccc1=O,inhibition,,inactive
NCc1c2n(c(=O)n(CC(=O)Nc3ccc4c(c3)OCCO4)c1=O)CCCCC2,inhibition,,inactive
Cc1sc(-c2ccc(=O)[nH]n2)cc1S(=O)(=O)NCc1cccnc1,inhibition,,inactive
Cc1sc(C(=O)N2CCCC2)c2ncnc(NCc3ccc(F)c(Cl)c3)c12,inhibition,stronger effect = higher value,23.9% (inactive)
same,inhibition,[1],14.4%
CCc1nc(-c2cc(S(=O)(=O)NCc3ccccc3)c(C)s2)no1,inhibition,,inactive
CCNS(=O)(=O)c1cc(-c2ccc(=O)n(CC)n2)sc1C,inhibition,,inactive
CCc1nc(-c2cc(S(=O)(=O)NCc3ccc(F)c(Cl)c3)c(C)s2)cs1,inhibition,stronger effect = higher value,43.9% (active)
same,inhibition,[1],15.2%
Cc1cccc(CNS(=O)(=O)c2cc(-c3csc(C)n3)sc2C)c1,inhibition,stronger effect = higher value,63.6% (active)
same,inhibition,[1],21.2%
CN1CCN(CC2CCN(C(=O)Cc3cccc4ccccc34)CC2)CC1,inhibition,stronger effect = higher value,17.7% (inactive)
Fc1cccc(Nc2c3c(nc4ccccc24)CCC3)c1,inhibition,stronger effect = higher value,55.5% (active)
same,inhibition,[1],2.3%
COc1cccc(Nc2c3c(nc4ccccc24)CCC3)c1,inhibition,stronger effect = higher value,62.3% (active)
same,inhibition,[1],22%
COc1cccc(Nc2nc(N3CCN(c4ccccc4)CC3)nc3c2cnn3C)c1,inhibition,stronger effect = higher value,5.8% (inactive)
same,inhibition,[1],6.1%
COc1cccc(-c2noc(Nc3cccc(C)c3)n2)c1,outcome,,inactive
same,inhibition,[1],3.1%
CCc1cccc(NC(=O)C2CCCN(S(=O)(=O)c3c(C)noc3C)C2)c1 (stereo not drawn),outcome,,inactive
same,inhibition,[1],13.3%
O=C1CSCN1CC(=O)N1CCCCC1c1cc2ccccc2[nH]1 (stereo not drawn),inhibition,,inactive
COc1ccc(-n2ccn(CC(=O)Nc3cccc(F)c3)c2=O)cc1,inhibition,,inactive
COc1ccc(C2=Nc3ccccc3N(Cc3cccc(F)c3)C(=O)C2)cc1,inhibition,stronger effect = higher value,30.2% (inactive)
same,inhibition,[1],8.7%
COc1ccc(C2=Nc3ccccc3N(CC(=O)Nc3cccc(F)c3)C(=O)C2)cc1,inhibition,stronger effect = higher value,40.3% (active)
same,inhibition,[1],12.6%
CNC(=O)N1C[C@@H](CN(C)C)[C@@H](C2CCN(CCC(C)C)CC2)C1,outcome,,inactive
same,inhibition,[1],13.1%
COc1ccc(CNS(=O)(=O)c2ccc3onc(C(=O)N4CCCCC4)c3c2)cc1OC,outcome,,inactive
same,inhibition,[1],3.7%
Cc1ccc(NC(=O)c2ncoc2-c2ccco2)cc1Cl,inhibition,,inactive
O=C(NCc1ccccc1)c1cc(-c2ccco2)on1,inhibition,,inactive
O=C(Nc1nc(-c2ccco2)c(-c2ccco2)s1)c1ccccc1,inhibition,stronger effect = higher value,71.2% (active)
same,inhibition,[1],27.2%
CC(=O)c1c(C)[nH]c(C(=O)Nc2nc(-c3ccco3)c(-c3ccco3)s2)c1C,inhibition,stronger effect = higher value,52.8% (active)
same,inhibition,[1],25%
CCN1CCc2nc(NC(=O)c3ccccc3)sc2C1,inhibition,,inactive
COCC(=O)N1CCC(Oc2ncccc2C(=O)N(C)C)CC1,inhibition,stronger effect = higher value,4.8% (inactive)
O=C(c1ccc(F)cc1)N1CCN(c2nc3cc(Br)ccc3n3cccc23)CC1,inhibition,,inactive
COc1cc(S(=O)(=O)N2CCN=C2Cc2ccccc2)c(OC)cc1Cl,inhibition,,inactive
O=C(c1ccc2nc[nH]c2c1)N1CCN(Cc2cccc(Cl)c2)CC1,outcome,,inactive
same,inhibition,[1],6%
CCCC(=O)Nc1nnc(S(=O)(=O)N(C)Cc2ccco2)s1,inhibition,,inactive
Cc1noc2ncc(C(=O)N3CCN(CCO)CC3)cc12,inhibition,,inactive
O=C(c1nc(Nc2ccc(F)cc2)c2ccccc2n1)N1CCCCCC1,inhibition,,inactive
O=C(NC1CCCCC1)c1cc(-c2ccco2)nc2ccccc12,inhibition,stronger effect = higher value,20.8% (inactive)
same,inhibition,[1],17.2%
O=C(NC1CCCCC1)c1nc(Nc2ccccc2)c2ccccc2n1,inhibition,stronger effect = higher value,73.1% (active)
same,inhibition,[1],59.6%
CCC(OC1CCCC1)C(=O)N1CCN(c2nccn2C)CC1 (stereo not drawn),outcome,,inactive
same,inhibition,[1],9.4%
CC(=O)Nc1cc(C(=O)NCCCN2CCC(C)CC2)ccc1S(=O)(=O)c1ccc(Cl)cc1,inhibition,stronger effect = higher value,23.9% (inactive)
same,inhibition,[1],5%
CCCNS(=O)(=O)c1cc(-c2nc(-c3cccc(Cl)c3)cs2)n(C)c1C,inhibition,stronger effect = higher value,32.9% (inactive)
same,inhibition,[1],21.9%
Cc1csc(-c2cc(S(=O)(=O)N3c4ccccc4CC3C)c(C)n2C)n1 (stereo not drawn),inhibition,stronger effect = higher value,63.6% (active)
same,inhibition,[1],22.6%
Cc1nn(Cc2csc(-c3ccsc3)n2)c(C)c1S(=O)(=O)N1CCc2ccccc21,inhibition,stronger effect = higher value,7.1% (inactive)
same,inhibition,[1],12.8%
CN(Cc1ccccc1)C(=O)c1cccc2c1CCN2C(=O)Nc1ccccc1,outcome,,inactive
same,inhibition,[1],2.8%
CCc1c(C2CCN(C(=O)C3COc4ccccc4O3)CC2)noc1N (stereo not drawn),inhibition,,inactive
Cc1ccc(NC(=O)N2CCCC(C)(C(=O)NCc3ccc(F)cc3)C2)cc1 (stereo not drawn),inhibition,,inactive
Cc1csc(-c2ccc(CNC(=O)c3cncc(Br)c3)cc2)n1,inhibition,,inactive
COc1ccc(C(=O)Nc2cc(-c3nc(C)cs3)sc2C)cc1OC,inhibition,stronger effect = higher value,27.2% (inactive)
same,inhibition,[1],11.4%
Cc1ccc(C(=O)Nc2cc(-c3nc(C)cs3)sc2C)cc1,inhibition,stronger effect = higher value,56.1% (active)
same,inhibition,[1],28%
O=C(c1cc(Cl)c[nH]1)N1CCCN(Cc2cscn2)CC1,inhibition,,inactive
Cc1noc2nc(-c3ccccc3F)cc(C(=O)N3CCCC3c3nnc4ccccn34)c12 (stereo not drawn),inhibition,,inactive
O=C1CCCc2cc(S(=O)(=O)N3CCN(c4ccccc4)CC3)ccc2N1,inhibition,stronger effect = higher value,19.1% (inactive)
same,inhibition,[1],8.5%
CC1(c2ccco2)NC(=O)N(Cc2cn(-c3ccccc3)nc2-c2ccccc2)C1=O (stereo not drawn),inhibition,,inactive
Cc1sc2cc(C(=O)NC(C)(C)C)[nH]c2c1CN1CCOCC1,inhibition,stronger effect = higher value,2.4% (inactive)
same,inhibition,[1],3%
Cc1cc2[nH]c(C(=O)Nc3ccccc3C)c(CN3CCOCC3)c2s1,inhibition,stronger effect = higher value,97.7% (active)
same,inhibition,[1],94.7%
COc1ccc(CNC(=O)c2[nH]c3cc(C)sc3c2CN2CCCC2)cc1,inhibition,stronger effect = higher value,35.5% (inactive)
same,inhibition,[1],10.1%
Cc1ccc(S(=O)(=O)N2CCc3nc(N4CCOCC4)[nH]c(=O)c3CC2)cc1C,inhibition,,inactive
Cc1cc(C)c(S(=O)(=O)N2CCN(C)c3ccccc32)c(C)c1,inhibition,,inactive
CCc1nnc(-c2nnc(NCc3ccc4c(c3)OCO4)c3ccccc23)o1,outcome,,inactive
same,inhibition,[1],3%
O=S(=O)(Cc1ccccc1)Nc1cccc(-c2nnc(Cc3ccc4c(c3)OCO4)o2)c1,inhibition,stronger effect = higher value,46.9% (active)
same,inhibition,[1],17.2%
CCOC(=O)c1ccc(S(=O)(=O)Nc2cccc(-c3nnc(-c4ccccc4)o3)c2)cc1,inhibition,stronger effect = higher value,2.3% (inactive)
c1cnc(N2CCN(c3ncnc4nc[nH]c34)CC2)nc1,inhibition,stronger effect = higher value,0.6% (inactive)
